Molecules are shown by their SMILES. Active and inactive are the calls of the source.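 How the source made its calls: active means blocks over 60% of fluorescent estradiol binding at 10 µM; inactive means the rest.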

The target of the assay is G-protein coupled estrogen receptor 1 (Homo sapiens) (UniProt Q99527). As to the kind of experiment: displacement of E2-Alexa633 from GPER – cell-based, Cos7 GPR30-GFP, flow cytometry, 10 µM, primary screen (AID 1212). The conditions noted are these: fluorescent estrogen competition, at 10 µM; hits give high values. On the technique in general: In flow cytometry, cells or beads pass a laser one at a time.
As to `COc1cc([N+](=O)[O-])cc2c1NC(c1ccc(Br)cc1)C1CC=CC21` (configuration not stated), the call was inactive. By inhibition is commonly meant the change of the read-out against control, counted positive when it falls. Regarding `CCCCOc1cc(OCCCC)c2c3c(c(=O)oc2c1)CCCC3`, the inhibition is 34% (inactive).

Turning to `O=C1CC(c2ccncc2)c2cc3c(cc2N1)OCCO3` (configuration not stated), the inhibition is 1% (inactive).

On to `Cc1oc2ccc(OCC#N)cc2c1C(=O)OC(C)C`, for which the outcome was inactive. In the case of `COc1cc([N+](=O)[O-])cc2c1NC(c1ccccc1Cl)C1CC=CC21` (configuration not stated), the compound was classed as inactive. On the same count and under the same terms, as for `COc1cc2c(c([N+](=O)[O-])c1)NC(c1ccc(Br)cc1)C1CC=CC21` (configuration not stated), the entry is “inactive”. The same measure, in the same setting: under `CC1CCN(Cc2c(O)ccc3c4c(c(=O)oc23)CCC4)CC1` stands “inactive”.

Consider `CCOc1ccc(NS(=O)(=O)c2ccc3c(c2)[C@H]2C=CC[C@H]2[C@@H](c2cccc([N+](=O)[O-])c2)N3)cc1`, for which the inhibition was 20% (inactive). `CC(=O)OC1CC2(C)C(=O)CCC2C2CCc3cc(O)ccc3C12` (configuration not stated): the compound was called inactive.

On to `COc1ccc2[nH]c3c(c2c1)CCNC3=O`, for which the inhibition is 15% (inactive). As for `CCc1cc2c3c(c(=O)oc2cc1OCC(=O)O)CCCC3`, the inhibition was 10% (inactive).

Regarding `COc1ccc(NS(=O)(=O)c2ccc3c(c2)[C@H]2C=CC[C@H]2[C@@H](c2ccc(F)cc2)N3)cc1`, the inhibition is 56% (inactive).

Regarding `CSC(=O)CNC1(Cc2ccc(O)cc2)CCCCC1`, the compound was called inactive.

For `CC1(C)Cc2[nH]c3ccccc3c2C(C)(C)N1`, the compound was classed as inactive.

Turning to `O=C1CC(c2ccc3c(c2)OCO3)c2ccc3ccccc3c2N1` (configuration not stated), the call was inactive. With `CCCCCCc1cc2c3c(c(=O)oc2cc1OCC(=O)O)CCCC3`, the compound was classed as inactive. For `COc1cccc(C2NCCc3cc(OC)c(OC)cc32)c1` (configuration not stated), the result was inactive. For the compound `COc1cc([N+](=O)[O-])cc2c1NC(c1ccc(Cl)cc1)C1CC=CC21` (configuration not stated), the inhibition is 9% (inactive). Regarding `COC(=O)c1ccc(OCc2c(C)noc2C)cc1`, the inhibition was 61% (active). Turning to `CCOC(=O)c1c(N)sc2c1CC(C)(C)NC2(C)C`, the inhibition was 10% (inactive).

Regarding `Cc1c(Cc2ccccc2)c(=O)n2c([nH]c3ccccc32)c1C#N`, the inhibition was 8% (inactive).

`CC1=CC(C)C2(CO)COC(c3ccccc3O)C1C2C` (configuration not stated): the compound was classed as inactive. Consider `CCOc1cc2c(c([N+](=O)[O-])c1)NC(c1ccccc1)C1CC=CC21` (configuration not stated), for which the inhibition was 38% (inactive). Same read-out and setting: as for `CCCCc1cc2c(=O)c(-c3ccccn3)coc2cc1O`, the figure is 3% (inactive). In the case of `COc1ccc(C2(CNCC(N)=O)CCCC2)cc1OC`, the compound was classed as inactive.

On to `COc1cc(C2CC(=O)Nc3c2ccc2ccccc32)cc(Cl)c1O` (configuration not stated), for which the inhibition was 3% (inactive). As for `C=C1c2ccc(OC)cc2NC(=O)N1c1ccccc1`, the compound was classed as inactive.

These data come from PubChem BioAssay AID1212 (NMMLSC, 2008).
